# From publication PMC5540273 (PLoS ONE, 2017)
# How the values were obtained:
# Conditions in all cases: concentration: 1 μM, replicates: in singlicate; n = 1
# [1] = test system: IRAK4
# [2] = test system: ITK
# [3] = test system: JAK1(JH1domain-catalytic)
# [4] = test system: JAK1(JH2domain-pseudokinase)
# [5] = test system: JAK2(JH1domain-catalytic)
# [6] = test system: JAK3(JH1domain-catalytic)
# [7] = test system: T1, JNK1
# T1 construct: gene MAPK8
# [8] = test system: T2, JNK2
# T2 construct: gene MAPK9
# [9] = test system: T3, JNK3
# T3 construct: gene MAPK10
# [10] = test system: KIT-autoinhibited
# [11] = test system: KIT
# [12] = test system: LATS1
# [13] = test system: LATS2
# [14] = test system: LCK
# [15] = test system: LIMK1
# [16] = test system: LIMK2
# [17] = test system: T4, LKB1
# T4 construct: gene STK11
# [18] = test system: T5, LOK
# T5 construct: gene STK10
# [19] = test system: LRRK2
# [20] = test system: LTK
# 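Further: KINOMEscan kinase panel screen.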
SMILES,%Inh [1] [%],%Inh [2] [%],%Inh [3] [%],%Inh [4] [%],%Inh [5] [%],%Inh [6] [%],%Inh [7] [%],%Inh [8] [%],%Inh [9] [%],%Inh [10] [%],%Inh [11] [%],%Inh [12] [%],%Inh [13] [%],%Inh [14] [%],%Inh [15] [%],%Inh [16] [%],%Inh [17] [%],%Inh [18] [%],%Inh [19] [%],%Inh [20] [%]
Cc1cccc(-c2nc(-c3ccc(S(C)(=O)=O)cc3)sc2-c2ccnc(NCCc3ccccc3)c2)c1,9,0,2,4,8,0,0,0,0,0,98.4,13,0,0,0,4,0,0,0,0
Cc1cccc(-c2nc(Nc3ccc4[nH]ncc4c3)c3ccccc3n2)n1 [GW857175],18,5,18,83,22,60,36,32,31,30,3,1,50,10,6,2,14,19,15,0
COc1cc(Nc2nccc(N3CCC(NC(=O)Nc4cc(C)ccc4C)C3)n2)cc(OC)c1OC (stereo not drawn) [GSK1379762],16,30,5,0,76,0,24,2,11,0,78,0,0,21,20,15,0,25,22,67
CCn1c(-c2cccnc2O)nc2cnccc21 [SB-736715],0,26,0,0,0,0,0,10,1,18,0,0,0,0,0,0,27,0,0,0
Cn1cncc1-c1ccc2ncnc(Nc3ccc(OCc4ccccc4)cc3)c2c1 [GW320571],2,14,18,22,0,0,18,6,4,0,28,0,0,13,18,11,0,2,21,11
Clc1cc(Cl)cc(Nc2ccnc(Nc3cc(Cl)cc(Cl)c3)n2)c1 [GSK175726],0,4,12,0,22,0,2,0,0,3,40,0,17,27,10,31,14,0,0,0
O=C(O)COc1ncnc2cc(-c3ccc4[nH]ncc4c3)sc12,0,0,0,44,16,46,30,21,15,30,21,0,48,0,0,0,0,2,0,97.3
CN(C)CCN(C)C(=O)c1cc(-c2ccncc2)c(-c2ccc(Cl)c(O)c2)o1.Cl.Cl [SB-710397],43,13,18,0,49,0,27,29,35,0,0,3,0,34,0,0,0,72,0,11
CCn1c(-c2ccccn2)nc2cnccc21 [SB-736398],37,0,0,0,17,0,24,19,8,0,0,0,0,12,13,0,0,0,31,1
